Laboratory results taken from PubChem BioAssay (Tox21).
The source made the active and inactive calls. Unless noted, calls follow the shape of the dose curve; as a rule, active = well fitted curve in the direction sought with a large enough effect in the repeat runs; inconclusive = weak or mixed curves; inactive = no such curve, though single readings can be large; an effect the other way counts as inactive or inconclusive.

Assays:
[1] = qHTS assay for small molecule agonists of the p53 signaling pathway (AID 651631; calls by dose curve; also: nearly all actives have a fitted effect of over 15% in size; also: potency is read from the fitted curve at half-maximal effect)
Outline: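 Beta-lactamase reporter activity under p53 response elements was quantified in HCT-116 cells by FRET fluorescence, following 16 h incubation with test compounds at 37 °C and 2 h substrate development at room temperature.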

[2] = qHTS assay for small molecules that induce genotoxicity in human embryonic kidney cells expressing luciferase-tagged ATAD5 (AID 651632); also: nearly all actives have a fitted effect of over 15% in size
Outline: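 HEK293T cells carrying a luciferase reporter tagged to ATAD5 were exposed to compound or DMSO vehicle for 16 hr at 37C, 5% CO2. Amplite was added, and after 30 min at room temperature luciferase activity was read as a marker of ATAD5 induction.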

[3] = qHTS assay for small molecule agonists of the p53 signaling pathway - cell viability (AID 651633; calls by dose curve; also: nearly all actives have a fitted effect of over 30% in size; also: potency is read from the fitted curve at half-maximal effect)
Outline: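 Viability counter-read: CellTiter-Glo luminescence (30 min, room temperature) in the same p53RE-bla plates. These plates had been exposed to compounds for 16 h at 37 C.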

[4] = qHTS assay for small molecules that induce genotoxicity in human embryonic kidney cells expressing luciferase-tagged ATAD5 - cell viability (AID 651634; calls by dose curve; also: nearly all actives have a fitted effect of over 25% in size; also: potency is read from the fitted curve at half-maximal effect)
Outline: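 HEK293T cells expressing luciferase-tagged ATAD5 were exposed to compound or DMSO for 15.5 hr at 37C, 5% CO2. Viability was then read as live-cell protease activity by CellTiter-Fluor fluorescence after 30 min at 37C.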

[5] = qHTS assay for small molecule disruptors of the mitochondrial membrane potential - cell viability (AID 720634; calls by dose curve; also: nearly all actives have a fitted effect of over 20% in size; also: potency is read from the fitted curve at half-maximal effect)
Outline: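 HepG2 cells seeded overnight at 37 C, then exposed to compound or DMSO for 1 hr at 37 C, 5% CO2. m-MPI dye added, then CellTiter-Glo for 30 min at room temperature; viability read as ATP luminescence.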

[6] = qHTS assay for small molecule disruptors of the mitochondrial membrane potential (AID 720635); also: potency is read from the fitted curve at half-maximal effect
Outline: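 Mitochondrial membrane potential tracked with Mito-MPS dye, red aggregates (ex 540/em 590 nm) against green monomers (ex 490/em 535 nm). Compound treatment 1 hr at 37C, dye 30 min in HepG2.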

[7] = qHTS assay to test for compound auto fluorescence at 590 nm (red) in HepG2 cells (AID 720674)
Outline: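 Red autofluorescence (Ex/Em 540/590 nm, Rose Bengal sodium equivalents) was measured in HepG2 cells, 2,000 per well in MEM plus 10% FBS, plated overnight at 37 C. Readings were taken 1 hr after adding 23 nL compound or DMSO, at 37 C and 5% CO2.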

[8] = qHTS assay to test for compound auto fluorescence at 535 nm (green) in HepG2 cells (AID 720675)
[9] = qHTS assay to test for compound auto fluorescence at 460 nm (blue) in HEK293 cells (AID 720678)
Outline: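 Blue-channel (Ex/Em 405/460 nm) intensity measured in HEK293 cultures after overnight compound exposure at 37C; signal expressed relative to triamterene. Cells plated 2,000 per well in 10% dialyzed FBS medium and allowed 4-5 hr to attach.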

[10] = qHTS assay to test for compound auto fluorescence at 590 nm (red) in HEK293 cells (AID 720679)
Outline: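 Red-channel autofluorescence (Ex/Em 540/590 nm; Rose Bengal sodium reference) was measured after overnight 37C, 5% CO2 exposure of attached HEK293 cells, 2,000 per well in medium with 10% dialyzed FBS.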

[11] = qHTS assay to test for compound auto fluorescence at 535 nm (green) in HEK293 cells (AID 720680)
[12] = qHTS assay to test for compound auto fluorescence at 460 nm (blue) in HEK293 cell free culture (AID 720681)
Outline: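 Blue fluorescence (Ex 405/Em 460 nm, triamterene-equivalent) was read immediately after pin transfer of compound or DMSO into medium (DMEM, 10% FBS) without cells.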

[13] = qHTS assay to test for compound auto fluorescence at 535 nm (green) in HEK293 cell free culture (AID 720682)
Outline: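 Each library compound, or DMSO control, is added by pintool to medium alone, comprising DMEM and 10% FBS. Emission at 535 nm following 485 nm excitation is quantified against fluorescein.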

[14] = qHTS assay to test for compound auto fluorescence at 590 nm (red) in HEK293 cell free culture (AID 720683)
Outline: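 Red-channel autofluorescence of compounds in culture medium (DMEM, 10% FBS), no cells, measured at 540/590 nm. Rose Bengal sodium is the reference fluorophore for equivalence.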

[15] = qHTS assay to test for compound auto fluorescence at 590 nm (red) in HepG2 cell free culture (AID 720684)
Outline: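 Plate contents were MEM with 10% FBS plus test compound or DMSO, no cells. Fluorescence was recorded with 540 nm excitation and 590 nm emission.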

[16] = qHTS assay to test for compound auto fluorescence at 460 nm (blue) in HepG2 cell free culture (AID 720685)
Outline: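 Compound (23 nL) or DMSO pinned into cell-free MEM with 10% FBS; blue fluorescence read at 405/460 nm excitation/emission, expressed as auto-fluorescence equivalency to triamterene.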

[17] = qHTS assay to test for compound auto fluorescence at 535 nm (green) in HepG2 cell free culture (AID 720686)
[18] = qHTS assay to test for compound auto fluorescence at 460 nm (blue) in HepG2 cells (AID 720687)
Outline: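 Blue-channel autofluorescence (Ex/Em 405/460 nm, triamterene-equivalent) was measured after 1 hr compound exposure at 37 C, 5% CO2. Cells were HepG2, plated overnight at 37 C in MEM plus 10% FBS.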

[19] = target: Glucocorticoid receptor (Homo sapiens) (UniProt P04150); assay: qHTS assay to identify small molecule agonists of the glucocorticoid receptor (GR) signaling pathway (AID 720691; active = well fitted activation curve with a large enough effect in the signal ratio in the repeat runs, not every such curve was filed as active; inconclusive = weak or mixed curves, or effect the other way; inactive = no such curve, though single readings can be large or run the other way; the % refers to the signal ratio; also: potency is read from the fitted curve at half-maximal effect); settings: GR-bla HeLa, beta-lactamase reporter ratio, 18 h; activation: at 62.4 µM (top of the series)
Outline: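 GR-bla HeLa cells (beta-lactamase reporter under glucocorticoid response element) were plated 4 h at 37 C/5% CO2, given compounds in DMSO, and incubated 18 h at 37 C. LiveBLAzer B/G FRET substrate was added for 2 h at room temperature, then fluorescence intensity read.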

[20] = target: Glucocorticoid receptor (Homo sapiens) (UniProt P04150); assay: qHTS assay to identify small molecule antagonists of the glucocorticoid receptor (GR) signaling pathway (AID 720692; active = well fitted inhibition curve with a large enough effect in the signal ratio in the repeat runs, not every such curve was filed as active; inconclusive = weak or mixed curves, or effect the other way; inactive = no such curve, though single readings can be large or run the other way; the % refers to the signal ratio)
Outline: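 GR-bla HeLa cells (beta-lactamase reporter under glucocorticoid response element) were pre-plated 4 h at 37 C, treated with compounds plus 5 nM dexamethasone (final) for 18 h, then read by LiveBLAzer B/G FRET fluorescence after 2 h.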

Measured: Potency

Glucocorticoid receptor (Homo sapiens), sequence (P04150 whole entry, looked up): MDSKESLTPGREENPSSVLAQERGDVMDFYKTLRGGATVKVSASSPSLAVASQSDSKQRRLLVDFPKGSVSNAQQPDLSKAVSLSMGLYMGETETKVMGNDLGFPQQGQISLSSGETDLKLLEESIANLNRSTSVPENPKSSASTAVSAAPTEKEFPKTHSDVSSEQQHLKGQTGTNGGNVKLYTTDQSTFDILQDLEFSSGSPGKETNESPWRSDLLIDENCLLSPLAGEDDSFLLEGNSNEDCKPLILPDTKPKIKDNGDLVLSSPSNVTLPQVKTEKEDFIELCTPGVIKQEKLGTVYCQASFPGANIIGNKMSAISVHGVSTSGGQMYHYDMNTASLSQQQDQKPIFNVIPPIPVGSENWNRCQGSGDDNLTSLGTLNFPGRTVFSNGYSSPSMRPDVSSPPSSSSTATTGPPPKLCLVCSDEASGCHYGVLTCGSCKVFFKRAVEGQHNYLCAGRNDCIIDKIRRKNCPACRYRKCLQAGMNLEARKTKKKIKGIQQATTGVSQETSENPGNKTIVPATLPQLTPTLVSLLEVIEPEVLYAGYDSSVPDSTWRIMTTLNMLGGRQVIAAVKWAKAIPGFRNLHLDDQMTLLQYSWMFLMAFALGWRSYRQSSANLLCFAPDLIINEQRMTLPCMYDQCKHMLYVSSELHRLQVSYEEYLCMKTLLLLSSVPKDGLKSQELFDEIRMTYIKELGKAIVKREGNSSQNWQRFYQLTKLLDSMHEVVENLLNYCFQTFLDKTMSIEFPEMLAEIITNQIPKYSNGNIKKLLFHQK

CC[C@@H](C(=O)[C@@H](C)[C@@H](O)[C@H](C)CCc1ccc(C)c(O)c1C(=O)O)[C@H]1O[C@](CC)([C@H]2CC[C@](O)(CC)[C@H](C)O2)C[C@@H]1C
active: [1] 23.7 µM | [3] 26.6 µM | [4] 23.7 µM | [5] 5.96 µM | [6] 1.06 µM | [19] 16.9 µM [inconclusive]
not listed: [20]
inactive: all other assays above

OCl
not listed: [20]
inactive: all other assays above

CO[C@H]1C[C@H](O[C@H]2[C@H](C)[C@@H](O[C@@H]3O[C@H](C)C[C@H](N(C)C)[C@H]3O)[C@@H](C)C[C@]3(CO3)C(=O)[C@H](C)[C@@H](O)[C@@H](C)[C@@H](C)OC(=O)[C@@H]2C)O[C@@H](C)[C@@H]1O
inactive: all assays above

CO/N=C(\C(=O)N[C@@H]1C(=O)N2C(C(=O)O)=C(CSc3cnns3)CS[C@H]12)c1csc(N)n1
inactive: all assays above

NC[C@H]1O[C@H](O[C@H]2[C@H](O)[C@@H](O[C@H]3O[C@H](CO)[C@@H](O)[C@H](N)[C@H]3O)[C@H](N)C[C@@H]2N)[C@H](N)C[C@@H]1O
not listed: [19] | [20]
inactive: all other assays above

CC/C=C\C/C=C\C/C=C\C/C=C\C/C=C\CCCC(=O)O
not listed: [20]
inactive: all other assays above
